This is an account of results in PubChem BioAssay.

Molecules are shown by their SMILES. Unmarked numbers belong to inactive results. Calls of active or inactive are those of the source.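 Rule for the calls: active = z-score of at least 1.8 in each of two replicates, scored against plate mean and spread of sample wells; inactive = the rest.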

This assay can be described thus: viability rescue of complex I mutant cybrids, primary screen, cell-based, galactose medium, ATP luminescence (AID 1645843).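 Note: positive z means more ATP and so rescue of galactose-driven cybrid death.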 To be noted: complex I mutant cybrid cells, 72 h, hits give high values.
Consider `Fc1cccc(-c2ccc(N3CCC(NC4CCNCC4)CC3)cc2)c1`, for which the z-score is -1.3.

On to `Cc1cccc2c(C(=O)N(C)C(C)C)cc(-c3cnn(C(C)C)c3)nc12`, for which the z-score was 2.17 (active).

With `CCC1(CNC(=O)Nc2nc(C)ns2)CCC1`, the z-score is 1.42.

In the case of `CC1(C)CCN(C(=O)c2cc(-c3cnc(C4CC4)nc3)nc3cc(F)ccc23)C1`, the z-score was -0.56.

As for `O=C1NCCN(C(=O)c2cccc(-c3ccccc3)c2)C1Cc1ccccc1` (stereo not given), the z-score was 2.37 (active).

For `CCc1n[nH]c2c1CN(C(=O)c1cncc(C)c1)CC2`, the z-score is 1.23.

As to `O=C(CC1CCCCCC1)N1CCC(Cn2cc(CO)nn2)CC1`, the z-score was -0.5.

Take `CCCn1cc(-c2ccnc(NC(CC(C)(C)C)c3cccnc3)n2)c(C)n1` (stereo not given): the z-score is 1.13.

Consider `CC(=O)NCCC1CCN(C(=O)C(C)Oc2cc(C)c(Cl)c(C)c2)CC1` (stereo not given), for which the z-score is -0.5.

Take `Cc1ccc(-c2nn(CC(=O)Nc3cnn(C)n3)c3ccccc23)c(F)c1`: the z-score was -0.4.

Regarding `CCn1nc(C(C)C)cc1C(=O)N1CCC(n2cc(CC(C)C)nn2)CC1`, the z-score is -0.55.

Consider `Cc1nn(C)c(C)c1-c1ccnc(NCCc2nc(-c3ccccn3)no2)n1`, for which the z-score is -0.395.

In the case of `CC(=O)N1CCCN(c2nccc(-c3cnn(-c4ccccc4F)c3)n2)CC1`, the z-score is -0.71.

`O=C1NCCN(C(=O)c2ccc(Cl)cc2)C1Cc1ccccc1` (stereo not given): the z-score was 0.59.

Take `CCN(CC)C(CNCc1ccc(OC)c(F)c1)c1ccco1` (stereo not given): the z-score is -0.84.

As for `CCn1cc(-c2cc(C(=O)N3CCCCCC3)c3cccc(C)c3n2)cn1`, the z-score was 0.305.

With `NC1CCN(C2CCN(c3cccc(-c4ccccc4)c3)CC2)CC1`, the z-score is -1.03.

As to `COCc1cn(CC2CCN(C(=O)CC3CCCCCC3)CC2)nn1`, the z-score was -0.465.

With `CCOc1ccc2ccccc2c1-c1nc2c(cnn2CC)[nH]1`, the z-score was -0.255.

Regarding `O=c1cc(CCn2cccn2)nc(-c2ccc(CN3CCC[C@@H](O)C3)cc2)[nH]1`, the z-score was -0.025.

`CCCCc1cn(C2CCN(C(=O)[C@@H]3CCCO3)CC2)nn1`: the z-score was -0.55.

For `O=C(c1ccc(OC2(C(=O)O)CCSCC2)cc1)N1CCOCC1`, the z-score was -0.515.

With `OCCCCCNc1nccc(-c2cnn(-c3ccc(F)cc3)c2)n1`, the z-score was -0.895.

Regarding `O=C(Nc1cccc(-c2cncnc2)c1)c1ccc2c(c1)OCO2`, the z-score is -0.62.

In the case of `O=C(Nc1ccc2nccnc2c1)c1csc(Cc2ccccc2)n1`, the z-score was -1.07.

Turning to `CC(C)Oc1cccc(C(=O)N2CCC(Cn3cc(C4CC4)nn3)CC2)c1`, the z-score is -0.515.

As for `NC(=O)NCc1cn(C2CCN(C(=O)C3CCCCCC3)CC2)nn1`, the z-score was -0.575.

`CCc1nc(C)ccc1OCC(=O)N1CCc2[nH]nc(C3CC3)c2C1`: the z-score was -0.685.

For `NCCCNC1CCN(c2ccc(-c3cccc(F)c3)cc2)CC1`, the z-score was -1.31.

For `Cc1cc(C)n(CC(C)n2cnc3sc4c(c3c2=O)CCCCC4)n1` (stereo not given), the z-score was 2.45 (active).

For `CCCC[C@@H]1C[C@@H]1C(=O)N1CCC(n2cc(CC(C)C)nn2)CC1`, the z-score is -0.07.

Consider `C=C1C2(C(=O)N3CCC(CCN4CCCC4=O)CC3)CCC(C2)C1(C)C` (stereo not given), for which the z-score was -0.41.

As for `O=C(O)C1(Oc2cccc(-c3cccc4ncccc34)c2)CCCC1`, the z-score was -0.5.

As to `C=C1C2(C(=O)N3CCCC(C(=O)N4CCOCC4)C3)CCC(C2)C1(C)C` (stereo not given), the z-score was -0.555.

For the molecule `CCCCc1cn(C2CCN(C3Cc4ccccc4C3)CC2)nn1`, the z-score is -0.33.

With `Cc1nsc(NC(=O)N2CCN(c3ccccc3)CC2C)n1` (stereo not given), the z-score is 2.15 (active).

In the case of `Cc1cccc2ncn(C3CC(C)(C)NC(C)(C)C3)c(=O)c12`, the z-score is -0.515.

Consider `O=C(Nc1n[nH]c(-c2ccco2)n1)N1CCc2c([nH]c3ccccc23)C1`, for which the z-score is -0.135.

Take `COc1nccnc1-c1cccc(-n2cccn2)c1`: the z-score is -0.545.

In the case of `COc1ccc(-c2nc(N)nc(Nc3ccc(C)cc3)n2)cc1F`, the z-score is -0.745.
